Screens deposited in PubChem by National Center for Advancing Translational Sciences (NCATS).
Hits are enriched below; roughly 1.2% of the tested compounds scored in any of these assays.
TRPV1 potentiator – potentiators of human vanilloid receptor 1 (TRPV1); Q8NER1; 320,000 compounds, 0.02% hits; potentiation, % at 8.33 µM; TRPV1-expressing cells, Fluo-8 calcium influx, capsaicin EC20 potentiation; in the data active = potentiation above about 80%; inconclusive = between about 30% and that limit
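Fluo-8 calcium influx in TRPV1-expressing cells, kinetic read (ex 480/em 520 nm). Compound added and read 3 min for agonist activity, followed by capsaicin at EC20 final and 2 min further read for enhancement.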
KCNH2 3.1 block – blocks the human KCNH2 3.1 channel isoform; U2OS KCNH2 3.1, thallium flux FluxOr; hits give low values; activity change, % (tested at about 1.8 µM); 340,000 compounds, 0.95% hits;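 active = maximum activity change below -70%; inconclusive = maximum activity change from -70% to -50%; inactive = maximum activity change above -50%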;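 note: thallium influx rate constant from kinetic fluorescence after stimulation buffer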
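Measured as rate of thallium-driven FluxOr signal in transduced U2OS cells carrying the 3.1 channel, read kinetically for 2 min upon stimulation; values are rate constants scaled to DMSO control wells.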
KCNH2 WT inh – KCNH2 (human, wildtype) channel inhibition. Q12809. U2OS, BacMam KCNH2, thallium flux FluxOr; hits give low values. activity change, % at 1.84 µM. 340,000 compounds, 0.37% hits;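 active = maximum activity change below -70%; inconclusive = maximum activity change between -70% and -50%; inactive = maximum activity change above -50%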
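U2OS cells were transduced with wild-type KCNH2 virus (2.03 x 10^8 / mL) for 4 h at room temperature, then cultured overnight at 37 C. Thallium flux was read with FluxOr dye. Rate constants were normalized to DMSO controls.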
TRPV1 ag – human TRPV1 agonism. Q8NER1. TRPV1-expressing cells, Fluo-8 calcium influx, agonist mode. activation, % at 8.33 µM. 320,000 compounds, 0.19% hits; in the data active = activation above about 80%; inconclusive = between about 30% and that limit
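Fluo-8 calcium influx in TRPV1-expressing cells, kinetic read (ex 480/em 520 nm). Compound added and read 3 min for agonist activity, followed by capsaicin at EC20 final and 2 min further read for enhancement.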
Hits are given with their value; n = inactive; u = inconclusive; x = no result given.

SMILES	TRPV1 potentiator	KCNH2 3.1 block	KCNH2 WT inh	TRPV1 ag
O=C(CCCNC(=O)/C(=C/c1ccc(Br)cc1)NC(=O)c1ccccc1)OCc1ccccc1	n	-113	n	n
COc1ccc(NC(=O)NCCCN2CCc3ccccc3C2)cc1	n	n	n	u
CN(C)c1ccc(NC(=O)c2cccc([N+](=O)[O-])c2)c2ccccc12	n	n	n	83
CCOC(=O)N1CCN(Cc2nc(N)nc(Nc3ccc(Oc4ccccc4)cc3)n2)CC1	n	-89	n	n
CCOc1ncccc1C(=O)OCCCC(=O)c1ccc(Br)cc1	n	n	n	n
CCCCNC(=O)COC(=O)c1ccccc1F	n	n	-131	n
CC(=O)Nc1ccc(Nc2ncnc3c2cnn3-c2ccc(C)cc2C)cc1	n	n	n	87
Cc1ccc(C(=O)OCC(=O)NCC2COc3ccccc3O2)cc1 (stereo not drawn)	n	n	n	n
Cc1ccc(N(CC(O)CN2CCCCC2)S(=O)(=O)c2ccc(C)cc2)cc1 (stereo not drawn)	n	-99	n	n
N#Cc1ccc(N2C(=O)[C@@H]3C(C(=O)c4ccc5ccccc5n4)=NN[C@@H]3C2=O)cc1	n	n	-97.6	n
C=CCn1c(SCCOc2ccc(OC)cc2)nnc1C(C)NC(=O)Cc1ccc(OC)cc1 (stereo not drawn)	n	-100.7	n	n
N=c1c(C(=O)NCC2CCCO2)cc2c(=O)n3ccccc3nc2n1Cc1ccc(Cl)cc1 (stereo not drawn)	n	-131	n	u
C=CCNS(=O)(=O)NC(=O)C1=C(N2CCCC2)COC1=O	x	n	n	x
CCC(=O)Oc1ccc(C(=O)Nc2ccc([N+](=O)[O-])cc2)cc1	n	n	-159	u
O=C(NCCCc1ccccc1)c1ccc(F)cc1	n	n	n	88
COc1cccc(C(=O)c2ccncc2C(=O)O)c1OC	x	n	n	x
Cc1sc2ncnc(NCC(c3ccco3)N(C)C)c2c1C (stereo not drawn)	n	n	n	86.0
COC(=O)c1c(NC(=O)/C=C/C(=O)O)sc(Cc2ccccc2)c1C	n	n	n	n
Cc1ccc(NC(=O)C2CCCN(C(=O)c3ccc(Cl)cc3)C2)cc1 (stereo not drawn)	n	n	n	u
COc1cc2c(cc1OC)C(O)C(O)(CO)C(C(=O)O)C2c1cc(OC)c(OC)c(OC)c1 (stereo not drawn)	x	n	n	x
CSc1nnc(-c2cnccn2)n1C	n	-97	n	n
COc1ccc(NC(=O)Nc2ccc3c(c2)C(=O)N([C@H](C)CO)C[C@H](C)[C@@H](CN(C)S(=O)(=O)c2ccccc2)O3)cc1	x	-96.6	n	x
O=C(COC(=O)C1COc2ccccc2O1)NC(=O)NC1CCCC1 (stereo not drawn)	n	-143	-198	n
Cc1ccc(S(=O)(=O)N2CCN(S(=O)(=O)N3CCC(C)CC3)CC2)cc1C	n	n	n	n
CCOc1ccc(C(C)NC(=O)c2ccc3c(c2)NC(=O)C(C)S3)cc1OCC (stereo not drawn)	n	n	n	n
SMILES	TRPV1 potentiator	KCNH2 3.1 block	KCNH2 WT inh	TRPV1 ag
Cc1ccc(C(=O)c2c3ccc(C(F)(F)F)cc3[n+]([O-])n2CCC(N)=O)cc1	n	n	n	n
COc1ccc(C(=O)NC(C)c2ccncc2)cc1S(=O)(=O)N(C)Cc1ccccc1 (stereo not drawn)	n	n	n	n
C=CCn1c(SCC(=O)Nc2ccc3c(c2)CCC3)nnc1-c1cccs1	n	-76	-94	n
Cc1ccc(/C=C/S(=O)(=O)NCCC(=O)NCc2ccc(F)cc2)cc1	n	n	n	n
C/C(=N\OCC(=O)OC(C)C(=O)Nc1ccc(C)c(S(=O)(=O)N2CCOCC2)c1)c1ccc2c(c1)OCO2 (stereo not drawn)	x	n	n	x
FC(F)(F)c1cc(-c2ccco2)nc(-n2nc(C(F)(F)F)cc2C2CC2)n1	n	-143	n	n
CC(C)c1ccc(/C=C(\NC(=O)c2ccccc2)C(=O)NCCCn2ccnc2)cc1	n	-102	n	n
Nc1nc(-c2ccccc2)c(-c2ccccc2)n1N	n	n	n	n
O=C(COC(=O)c1ccccc1)NCC1COc2ccccc2O1 (stereo not drawn)	x	n	-246	x
OCC[C@H]1C[C@@H](O)[C@H](O)[C@]2(OCc3ccccc32)O1	n	-89	n	n
Cc1c(C(=O)NNC(=O)c2ccccc2O)oc2ccccc12	x	n	n	x
COc1cc(CNCCc2c[nH]c3ccccc23)ccc1OCc1ccc(F)cc1	n	-87.7	n	n
Cc1cccc(NC(=O)c2cc(S(=O)(=O)N3CCCC3)cn2C)c1	n	n	n	n
CCCN1CCC(=O)N([C@H](CO)c2ccccc2)CC1	n	n	n	n
Cc1cc(C)n(-c2ccc([N+](=O)[O-])cc2)n1	n	-107	n	n
CCOC(=O)N1CCN(Cc2nc(N)nc(Nc3ccc(Cl)cc3)n2)CC1	n	-100	n	n
CCOC(=O)C1CCCN(Cc2nc(N)nc(Nc3ccc(Cl)cc3)n2)C1 (stereo not drawn)	n	u	n	n
C[C@]12C(=O)N(c3ccc(Br)cc3)C(=O)N1[C@H]1c3ccccc3OC[C@@H]1[C@H]2c1ccccc1	x	n	n	x
O=C(CSc1nnnn1C1CC1)Nc1cc(S(=O)(=O)N2CCCC2)ccc1Cl	x	n	n	x
O=[N+]([O-])c1ccc(S(=O)(=O)Nc2ccc(-c3ccccc3)cc2)cc1	x	n	n	x
NS(=O)(=O)c1cccc(NC(=O)CSc2n[nH]c(-c3ccccc3Br)n2)c1	x	n	n	x
CNC(=O)C(=O)NCC1OCCN1S(=O)(=O)c1ccc(C)cc1 (stereo not drawn)	n	n	-207.2	n
CC(C)CN1CCC(=O)N([C@H](COc2ccccc2)c2ccccc2)CC1	n	-100	n	u
Cc1c(C(=O)Nc2cccc([N+](=O)[O-])c2)cnn1-c1ccccc1	n	n	n	103
COCCN(C(=O)CSc1nc2ccccc2s1)c1c(N)n(Cc2ccccc2)c(=O)[nH]c1=O	x	n	n	x
SMILES	TRPV1 potentiator	KCNH2 3.1 block	KCNH2 WT inh	TRPV1 ag
C=CC[n+]1ccc(/C=C2\C=Cc3cc(C)ccc3N2CC)c2ccccc21	n	-115	n	n
Clc1ccc(Cc2ccccn2)cc1	n	n	n	n
CCOC(=O)C1C(=O)N(O)CC1c1cccc(Oc2ccccc2)c1 (stereo not drawn)	n	-74.7	n	n
CCOC(=O)N1CCN(Cc2nc(N)nc(Nc3ccc(OC)cc3)n2)CC1	n	n	n	n
Cc1noc(C)c1CSc1nc2[nH]ncc2c(=O)n1-c1ccccc1	n	n	n	n
Cc1ccc(S(=O)(=O)Cc2nc(-c3ccc(C(=O)NCc4ccccc4F)cc3)oc2C)cc1	n	x	x	n
O=C(COC(=O)c1ccccc1F)NNC(=O)c1ccccc1	n	n	n	n
Cc1ccc(NC(=O)C2CCCN(C(=O)c3ccc(Cl)cc3)C2)cc1C (stereo not drawn)	n	-122	n	u
C[C@H](NC(=O)N1CCn2c1nc1ccccc12)C(=O)NC1CC1	n	-136	n	n
